NFkB transloc inh – blocks IL-1B driven NFkB nuclear translocation in HUVEC cells. AID 796. 94,000 tested, 0.43% active. inhibition, % at 2 µM. HUVEC IL-1B NFkB p65 nuclear translocation imaging;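 active means inhibition above about 30% together with a positive call from visual inspection of the well image, limit read from the data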;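 further: nuclear over cytoplasmic p65 intensity ratio measured by imaging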
LYP act – activators of human LYP (PTPN22) phosphatase; activation, % at 2 µM; Q9Y2R2; 96,000 tested, 0.11% active; recombinant LYP, DiFMUP fluorescence; 0 = plate median, 100 = signal doubled;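 active means activation at 2 µM above a set limit, the mean plus 5 SD, cut at about 37% in these data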
Target sequence (Q9Y2R2 whole entry, looked up): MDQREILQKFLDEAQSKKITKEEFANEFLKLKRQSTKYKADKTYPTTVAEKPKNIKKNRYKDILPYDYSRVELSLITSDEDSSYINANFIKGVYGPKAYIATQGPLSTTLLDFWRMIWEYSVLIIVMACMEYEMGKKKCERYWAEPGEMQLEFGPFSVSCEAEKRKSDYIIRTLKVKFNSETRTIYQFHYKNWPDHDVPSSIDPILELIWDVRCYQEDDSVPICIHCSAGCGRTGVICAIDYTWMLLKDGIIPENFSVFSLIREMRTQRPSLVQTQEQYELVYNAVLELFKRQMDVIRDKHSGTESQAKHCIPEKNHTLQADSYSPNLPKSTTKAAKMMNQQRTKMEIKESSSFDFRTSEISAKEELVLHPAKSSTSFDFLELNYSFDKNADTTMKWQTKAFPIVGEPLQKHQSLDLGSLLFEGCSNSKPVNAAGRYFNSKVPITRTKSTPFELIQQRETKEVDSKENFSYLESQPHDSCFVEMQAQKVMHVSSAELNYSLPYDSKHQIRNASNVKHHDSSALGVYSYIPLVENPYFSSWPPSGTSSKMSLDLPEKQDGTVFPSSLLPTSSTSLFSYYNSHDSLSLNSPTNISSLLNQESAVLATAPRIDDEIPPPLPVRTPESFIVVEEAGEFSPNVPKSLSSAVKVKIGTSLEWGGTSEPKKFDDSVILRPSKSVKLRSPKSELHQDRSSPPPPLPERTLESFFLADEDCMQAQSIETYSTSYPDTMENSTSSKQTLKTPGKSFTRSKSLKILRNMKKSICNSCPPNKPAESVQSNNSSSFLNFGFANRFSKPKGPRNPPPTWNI
IL1B cytotox – toxic to HUVEC cells under IL-1B stimulation. HUVEC cell count loss, Hoechst imaging, IL-1B stimulated. 94,000 tested, 0.41% active. cell count reduction, % at 2 µM;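 active means cell count reduction more than 3 SD above the screen-wide mean, cut at about 70% in these data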
NFkB transloc pot – enhances IL-1B driven NFkB nuclear translocation. HUVEC IL-1B NFkB p65 nuclear translocation imaging. activation, % at 2 µM. 94,000 tested, 0.3% active. AID 819;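 active means activation above 40%, about the mean plus 3 SD, also judged a hit on visual image review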;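 further: percent activation is computed from the nuclear over cytoplasmic p65 intensity ratio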
LYP inh 2 – blocks human PTPN22 phosphatase activity | Q9Y2R2 | inhibition, % at 2 µM | 96,000 tested, 0.21% active | recombinant LYP catalytic domain, DiFMUP fluorescence;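 active means inhibition at 2 µM at or above a set limit, the screen mean plus 3 SD, cut at about 24% in these data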
LYP act confirm – confirmation of human LYP phosphatase activators | 100 tested, under 10 active | AID 1031 | shares compounds with LYP act | Recombinant LYP, DIFMUP fluorescence, activation; zero set by plate's median compound well | activation, % at 2 µM; call rule not given here
Of the large screens only hits and unclear results are named; the others gave an inactive call (follow-up assays come after a bar, where shown). In the library only some 1.3% were active in any assay of this set; here they are far more common.

O=C1CSC2(CN3CCC2CC3)N1 (stereo not drawn)	none
CC1CN(C)C(C)(C)CC1(O)c1ccccc1 (stereo not drawn)	none
C=CCN1C(=O)NC(=O)C(Cc2ccc(OC)c(OC)c2)C1=O (stereo not drawn)	none
O=C1NC(=O)N(Cc2ccccc2Cl)C(=O)/C1=C/N1CCOCC1	LYP act 43 | LYP act confirm inactive
O=C(Nc1ccc(Cl)cc1C(=O)c1ccccc1)c1ccc(Br)o1	none
CCCCn1c(O)c(C=Nc2c(C)n(C)n(-c3ccccc3)c2=O)c(=O)[nH]c1=O	NFkB transloc pot 48
CCOC(=O)C(NC(C)=O)C(OC(C)=O)c1cccc(N(CCCl)CCCl)c1 (stereo not drawn)	none
C=CCN1C(=O)NC(=O)/C(=C/c2cccn2C)C1=O	NFkB transloc inh 41
Cn1c(O)c(C(c2ccccn2)c2c(O)n(C)c(=S)[nH]c2=O)c(=O)[nH]c1=S	IL1B cytotox 91
CC12CN3CC(C)(CN(C1)C3c1cccs1)C2O (stereo not drawn)	none
Cn1c(=O)cc(OCCCC(=O)N2CCC3(CC2)OCCO3)c2ccccc21	none
O=C(CCCOc1ccc(Cl)cc1Cl)N1CCC2(CC1)OCCO2	NFkB transloc inh 97, IL1B cytotox 85
CC/C(=C\C=C\[C@@H]1C=C[C@@H]2CCC[C@H]2[C@@H]1C(=O)c1ccc[nH]1)[C@@H]1O[C@@H]([C@@H](C)C(=O)O)CC[C@@H]1C	LYP inh 2 25
CN1C(=O)C(C2(C#N)CCCCC2)C(=O)N(C)C1=O	NFkB transloc pot 49

Screens as filed in PubChem.
